Screening results: PubChem, National Center for Advancing Translational Sciences (NCATS)
FLuc counter: inhibits or activates purified firefly luciferase, miR-21 counter-screen; Potency, µM (top dose mostly 57.5 µM), for the others: at the top dose activity change, negative = inhibition, hits mostly inhibitors; AID 588342; P08659; purified FLuc, Km substrates, luminescence inhibition; actives 6.9% (n = 360,000);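 note: plate controls were vehicle for no effect and reference inhibitor for full effect; nearly all actives have a fitted effect of over 55% in size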
Target sequence (P08659 whole entry, looked up): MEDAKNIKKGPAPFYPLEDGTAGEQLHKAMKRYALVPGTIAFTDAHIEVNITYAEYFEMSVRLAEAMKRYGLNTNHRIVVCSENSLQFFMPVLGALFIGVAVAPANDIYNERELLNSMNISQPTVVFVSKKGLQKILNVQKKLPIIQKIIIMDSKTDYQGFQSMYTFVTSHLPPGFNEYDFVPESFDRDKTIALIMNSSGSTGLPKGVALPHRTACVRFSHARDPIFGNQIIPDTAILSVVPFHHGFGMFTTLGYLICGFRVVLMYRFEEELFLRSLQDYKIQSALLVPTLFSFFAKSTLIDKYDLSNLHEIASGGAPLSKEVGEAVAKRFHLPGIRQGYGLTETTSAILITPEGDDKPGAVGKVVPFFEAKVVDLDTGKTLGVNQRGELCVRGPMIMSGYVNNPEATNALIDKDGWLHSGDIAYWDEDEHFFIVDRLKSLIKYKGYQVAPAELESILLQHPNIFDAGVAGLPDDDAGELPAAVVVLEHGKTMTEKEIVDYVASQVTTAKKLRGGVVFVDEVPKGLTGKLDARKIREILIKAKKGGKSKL
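Purified P. pyralis luciferase (10nM final) with 10uM D-luciferin and 10uM ATP (Km levels) in 50mM Tris acetate pH 7.5, 10mM Mg acetate, 0.01% Tween-20, 0.05% BSA; qHTS 6-point titration, ~60 µM downward; luminescence read.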
NPC1 promoter act: activators of NPC1 promoter | Huh7 NPC1 promoter luciferase reporter, 24 h | Potency, µM (highest dose often 9.22 µM), for inactives: at the top dose activation, most hits filed as activators | actives 2.4% (n = 320,000) | AID 485313; note: % of control where 0% means no effect; nearly all actives have a fitted effect of over 60% in size
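Huh7 reporter cells (NPC1 promoter driving luciferase) are dosed with compound for 24 h at 37 °C, 5% CO2; luciferase detection reagent is then added and luminescence measured after 10 min at ambient temperature.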
Luc counter: Kinase-Glo luciferase inhibition (counter-screen); AID 1379; actives 0.28% (n = 200,000); Kinase-Glo luciferase, ATP luminescence, 8 min; Potency, µM (series often up to 38.3 µM), for inactives: top-dose activity change, negative = inhibition, actives largely listed as inhibitors; Q27757; note: % is set by controls: 0 for no effect and ±100 for the full control effect; nearly all actives have a fitted effect of over 60% in size
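Luminescence was the read-out, taken after 8-minute incubation at ambient temperature. Luciferase turned over luciferin with 10 uM ATP in imidazole pH 7.2 buffer containing KCl, MgCl2, Tween 20 and BSA.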
SMN2 splice enh: increases expression of the SMN2 splice variant; Potency, µM (titrated, usually from 46.1 µM), for inactives: at the highest dose activity change, positive = activation, most hits filed as activators; HEK293 SMN2-luciferase splicing reporter, luminescence, 30-36 h; actives 2.8% (n = 210,000); AID 1458; note: % of control where 0% means no effect; nearly all actives have a fitted effect of over 55% in size
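HEK293 cells carry an SMN2 minigene-luciferase reporter in which exon 7 inclusion puts luciferase in frame. Cells were seeded at 2000 cells/well, attached for 10-12 hours, then exposed to compounds for 30-36 hours at 37C before ONE-Glo luminescence.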
Rab9 prom act: Rab9 promoter activation; Huh7 Rab9 promoter-luciferase reporter, luminescence, 24 h; actives 2.8% (n = 320,000); Potency, µM (series often up to 9.22 µM), inactives show at the highest dose activation, negative = inhibition, usual class: activators; AID 485297; note: % of control where 0% means no effect; nearly all actives have a fitted effect of over 60% in size
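Steps: seed 1500 Huh7 Rab9-luc cells per well, rest 2 h at 37 °C; add compound in DMSO; incubate 24 h; add luciferase reagent, 10 min ambient; read luminescence.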
ELG1 genotox: genotoxicity induction in ELG1-luciferase HEK293T cells | actives 1.3% (n = 330,000) | Potency, µM (doses to about 46 µM), for the others: top-dose activity change, positive = activation, most hits filed as activators | HEK293T ELG1-luciferase reporter, luminescence, 16 h | AID 504466; note: % of control where 0% means no effect; nearly all actives have a fitted effect of over 60% in size
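Step 1: seed 2,000 HEK293T ELG1-luciferase cells per well. Step 2: add compound or DMSO, incubate 16 hr at 37 °C. Step 3: ONE-Glo, 30 min at room temperature, read luminescence.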
Starred values were filed as active, the others as inactive; ? = inconclusive; / = not tested or not shown; [ ] = remark or other dose. An excerpt weighted towards active compounds, which were near 7.5% of everything screened. Calls come from the whole dose curve; as a rule, active = well fitted curve in the direction sought with a large enough effect; inconclusive = small, poorly fitted or top-dose-only effect, or another doubt; inactive = no such curve, though single readings can be large; an effect the other way counts as inactive or inconclusive. Potency is the fitted concentration of half-maximal effect.

SMILES	FLuc counter	NPC1 promoter act	Luc counter	SMN2 splice enh	Rab9 prom act	ELG1 genotox
Cc1nc2cc(-c3ccccc3)nn2c(C)c1CCC(=O)NCc1cccc(Cl)c1	-3.5%	/	/	9.1%	/	/
CSc1ccccc1C(=O)Nc1ncc(C)s1	?	-0.8%	10.4%	-6.1%	-0.6%	14.2%
O=[N+]([O-])c1cc(C2Nc3cccc4cccc(c34)N2)ccc1Cl	2.5%	?	-0.4%	-0.8%	28.5%	3.1%
O=C(CN1C(=O)COc2ccccc2C1=O)c1ccc2c(c1)OCCO2	6.75µM*	-4.0%	/	/	-3.2%	5.4%
CCOc1ccccc1C(=O)Nc1nc2c(s1)CC(C)CC2 (stereo unspecified)	2.69µM*	/	/	/	/	/
CC(=O)N(C)c1nnc(-c2ccccn2)s1	?	27.5%	-12.9%	20µM*	15.0%	?
CN(C)c1ccc(CNC(=O)c2cccn2-c2nnc(N3CCCCC3)s2)cc1	-12.8%	/	/	/	/	/
O=C(Nc1cccc2cccnc12)c1ccc2c(c1)OCCO2	12µM*	10.7%	-9.3%	26.8%	?	?
Cc1[nH]n(-c2ccc(Cl)cc2)c(=O)c1/C=N/c1nnc(-c2ccccc2)s1	19µM*	-1.5%	?	19.1%	0.0%	5.7%
CS(=O)(=O)CCC(C(=O)O)N1C(=O)c2ccc(Oc3ccc(Cl)cc3)cc2C1=O (stereo unspecified)	-3.5%	-1.0%	/	/	0.0%[1.84 µM]	-0.8%
CN(C)CCCNC(=O)C1(O)c2cc(Br)ccc2NC(=O)N1c1ccc(Cl)cc1 (stereo unspecified)	-0.5%	0.7%	/	/	2.6%	1.3%
CCOc1ccc(CC(=O)N/N=C/c2sccc2C)cc1	1.8%	-4.0%	/	/	19.7%	0.8%
O=C1/C(=C/c2cccc([N+](=O)[O-])c2)CSc2ccc(Cl)cc21	-13.4%	-1.0%	/	/	-2.6%	6.9%
CC1(C)CC(=O)c2cc(C(=O)Nc3ccc(Br)cc3)c(=O)[nH]c2C1	-6.4%	/	/	2.1%	/	/
CN(CCc1ccccn1)C(=O)CCc1nnc(CCCc2ccccc2)o1	15.1µM*	?	2.4%	/	?	?
CC(=O)Oc1c(C)cc(OCC(O)CNC(C)C)c(C)c1C (stereo unspecified)	/	/	-1.7%[39.9 µM]	/	/	/
Cc1[nH]n(-c2ccccc2)c(=O)c1/C=N/Nc1nncc(-c2ccccc2)n1	13.5µM*	-14.2%	-0.7%	-83.2%	-35.7%	?
COc1ccccc1-c1ccc(SCc2ccccc2)nn1	13.5µM*	26.5%	-0.6%	29.6%	?	-0.2%
O=C(N/N=C/c1cn(Cc2ccccc2)c2ccccc12)c1ccncc1	?	-7.7%	-2.0%	-71.1%	-9.0%	-5.0%
COc1cccc2cc(-c3ccccc3)c(=O)oc12	8.49µM*	2.51µM*	?	11.2µM*	2.82µM*	?
COc1ccccc1CNC(=O)c1ccc2nc(-c3ccccc3)c(-c3ccccc3)nc2c1	-18.9%	/	/	/	/	/
O=C(Nc1cccc(Br)c1)c1cc2ccccc2o1	2.39µM*	3.16µM*	/	/	2.82µM*	?
Cc1ccc(-n2ncc3c(N4CCC(C)CC4)ncnc32)cc1C	1.51µM*	/	/	/	/	/
CC(=O)N1CCCc2cc(S(=O)(=O)N3CCC(N(C)C(C)C)CC3)ccc21	-0.3%	/	/	/	/	/
O=C(Nc1cc2c(cc1C(=O)c1ccccc1Br)OCCO2)c1ccccc1	-15.2%	/	/	-25.2%	/	/
SMILES	FLuc counter	NPC1 promoter act	Luc counter	SMN2 splice enh	Rab9 prom act	ELG1 genotox
Cc1onc(-c2c(F)cccc2Cl)c1C(=O)Nc1nc2ccccc2[nH]1	-16.6%	21.3%	6.5%	28.0%	16.5%	-7.8%
O=C(CCn1c(=O)c2cccn2c2cccnc21)NCc1ccccc1Br	-1.1%	/	/	/	/	/
CCOc1ccc(C(=O)NCc2ccc3c(c2)OCO3)cc1	-9.5%	0.5%	/	/	-3.2%	6.6%
Cc1ccc(CN(C)C(=O)c2cc(COc3ccc(F)cc3Cl)on2)o1	21.3µM*	14.1%	-2.5%	/	14.3%	9.4%
CCc1ccc(-c2csc(NC(=O)C3CCCO3)c2C(=O)OC(C)C)cc1 (stereo unspecified)	2.1%	-0.9%	-0.8%	-29.7%	-0.5%	-6.8%
COc1ccc(NC(=O)CSc2ccccn2)cc1	?	21.0%	-3.9%	?	?	16.4%
COc1ccc(OC)c(/C=N/c2c(-c3ccc(O)c(OC)c3)nc3ccccn23)c1	?	-1.4%	-1.1%	-12.0%	-1.3%	1.2%
CCc1ccc(NC(=O)CSc2ccccn2)cc1	13.5µM*	16.3%	-0.8%	28.9%	?	3.8%
CC(=O)N[C@@H](C=O)[C@@H](O)[C@H](O)[C@H](O)CO	/	/	2.7%[39.9 µM]	/	/	/
CC(=O)c1cnc(Nc2cccc(C)c2)s1	?	?	-1.2%	17.8µM*	2.51µM*	11.1%
COc1ccccc1-n1cnnc1SCC(=O)c1cc(C)n(Cc2cccs2)c1C	19µM*	16.1%	-5.4%	0.8%	13.4%	13.6%
COc1ccc2c(c1)CCc1c-2nc2ccccc2c1N1CCOCC1	5.36µM*	1.4%	/	/	17.4%	4.3%
O=C(CSc1ncnc2c1nnn2Cc1ccccc1F)NCC1CCCO1 (stereo unspecified)	-1.4%	-7.0%	/	/	0.6%	-3.7%
C=CCOc1ccc(C2C(C#N)=C(N)N(N(C)C)C3=C2C(=O)CCC3)cc1 (stereo unspecified)	-0.2%	0.1%	/	/	3.6%	2.1%
CC(=O)Cc1nsc(NC(=O)c2cc(-c3ccc(Cl)c(Cl)c3)oc2C)n1	-2.3%	-3.4%	0.3%	-5.4%	-1.3%	0.3%
COc1ccc(Nc2nc(-c3cc4cccc(OC)c4oc3=O)cs2)cc1	-16.7%	-1.8%	-2.7%	7.7%	1.9%	6.5%
O=C(O)COn1c(-c2ccccc2)nc2ccc(Cl)cc21	4.78µM*	9.7%	-16.9%	?	25.7%	?
COc1ccc(C2=NN(C(C#N)c3ccc(OC)cc3)C(c3ccccc3)C2)cc1 (stereo unspecified)	23.9µM*	?	-3.1%	?	?	?
O=C(/C=C/c1ccccc1)Nc1cc(NC(=O)/C=C/c2ccccc2)cc(C(=O)O)c1	13.5µM*	10.5%	/	/	15.7%	-3.7%
CC(=O)c1sc2nc(-c3cccs3)ccc2c1N	7.57µM*	18.4%	-0.9%	?	3.55µM*	11.6µM*
Cc1cccc2nc(-c3cccc(NC(=O)c4ccc(Cl)cc4)c3)cn12	6.01µM*	-2.5%	-3.7%	-12.3%	-0.6%	-6.7%
Cc1ccc2c(CC(=O)Nc3c(C(=O)c4ccc(C)c(F)c4)oc4ccccc34)coc2c1	-3.4%	/	/	-1.8%	/	/
